# Source: PubChem BioAssay AID1159580 (chemical genetic matrix, 2015)
# Several values for one entry are separate records, joined by “and”; a condition that tells them apart may be missing. Equal entries are not always repeated. Out of some 5,500 compounds screened, about 2,000 (36%) were called active. About 18% were inconclusive and are not listed. The list shows a part of the results. Values without a mark were called inactive. Rule as the data show it: active = normalized growth mostly below about 0.91 (no sharp cut-off); inconclusive = no clear call, values can overlap the other calls; inactive = mostly above about 0.92.
# Experiment: chemical genetic growth profiling, strain panel (AID 1159580);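 also: tested at 20 µM; growth read once vehicle control cultures reached saturation at 30 °C; 1 = growth at the plate median or of vehicle wells; lower values mean less growth of the strain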
# Conditions: growth OD
structure (smiles),measurement,setting,value
O=C1c2ccccc2C(=O)C1c1ccccc1,normalized growth,"S. cerevisiae deletion strains, locus YKL085W, strain MDH1 (second series), active compounds read low",0.994
same,normalized growth,"S. cerevisiae deletion strains, locus YKL085W, strain MDH1, active compounds read low",0.994
same,normalized growth,"S. cerevisiae deletion strains, locus YKL160W, strain elf1, active compounds read low",1
same,normalized growth,"S. cerevisiae deletion strains, locus YKL190W, strain CNB1, active compounds read low",1
same,normalized growth,"S. cerevisiae deletion strains, locus YKR001C, strain vps1, active compounds read low",1.01
same,normalized growth,"S. cerevisiae deletion strains, locus YKR026C, strain gcn3, active compounds read low",0.976
same,normalized growth,"S. cerevisiae deletion strains, locus YKR091W, strain srl3, active compounds read low",0.997
same,normalized growth,"S. cerevisiae deletion strains, locus YLL001W, strain dnm1, active compounds read low",1
same,normalized growth,"S. cerevisiae deletion strains, locus YLL026W, active compounds read low",0.993
same,normalized growth,"S. cerevisiae deletion strains, locus YLL041C, strain sdh2, active compounds read low",1
same,normalized growth,"S. cerevisiae deletion strains, locus YLR027C, strain aat2, active compounds read low",0.998
same,normalized growth,"S. cerevisiae deletion strains, locus YLR039C, strain RIC1, active compounds read low",0.983 and 0.913
same,normalized growth,"S. cerevisiae deletion strains, locus YLR058C, strain SHM2 (second series), active compounds read low",0.932 (active)
same,normalized growth,"S. cerevisiae deletion strains, locus YLR058C, strain SHM2, active compounds read low",1.01
same,normalized growth,"S. cerevisiae deletion strains, locus YLR085C, strain ARP6, active compounds read low",0.972
same,normalized growth,"S. cerevisiae deletion strains, locus YLR102C, strain apc9, active compounds read low",1.01
same,normalized growth,"S. cerevisiae deletion strains, locus YLR113W, strain HOG1, active compounds read low",0.934
same,normalized growth,"S. cerevisiae deletion strains, locus YLR221C, strain rsa3, active compounds read low",1
same,normalized growth,"S. cerevisiae deletion strains, locus YLR258W, strain gsy2, active compounds read low",1.02
same,normalized growth,"S. cerevisiae deletion strains, locus YLR262C, strain YPT6 (second series), active compounds read low",1
same,normalized growth,"S. cerevisiae deletion strains, locus YLR262C, strain YPT6, active compounds read low",0.967 and 0.909
same,normalized growth,"S. cerevisiae deletion strains, locus YLR268W, strain sec22, active compounds read low",1.03
same,normalized growth,"S. cerevisiae deletion strains, locus YLR320W, strain mms22, active compounds read low",1.01
same,normalized growth,"S. cerevisiae deletion strains, locus YLR330W, strain CHS5, active compounds read low",0.999
same,normalized growth,"S. cerevisiae deletion strains, locus YLR342W, strain FKS1 (second series), active compounds read low",1.01
same,normalized growth,"S. cerevisiae deletion strains, locus YLR342W, strain FKS1, active compounds read low",0.998
same,normalized growth,"S. cerevisiae deletion strains, locus YLR357W, strain rsc2, active compounds read low",1.03
same,normalized growth,"S. cerevisiae deletion strains, locus YLR370C, strain arc18, active compounds read low",1
same,normalized growth,"S. cerevisiae deletion strains, locus YLR371W, strain rom2, active compounds read low",1.01
same,normalized growth,"S. cerevisiae deletion strains, locus YLR384C, strain iki3, active compounds read low",1
same,normalized growth,"S. cerevisiae deletion strains, locus YLR418C, strain cdc73, active compounds read low",0.98
same,normalized growth,"S. cerevisiae deletion strains, locus YML016C, strain PPZ1, active compounds read low",1
same,normalized growth,"S. cerevisiae deletion strains, locus YML032C, strain rad52, active compounds read low",1.01
same,normalized growth,"S. cerevisiae deletion strains, locus YML094W, strain GIM5, active compounds read low",0.945
same,normalized growth,"S. cerevisiae deletion strains, locus YML120C, strain ndi1, active compounds read low",1.01
same,normalized growth,"S. cerevisiae deletion strains, locus YML124C, strain tub3, active compounds read low",1.01
same,normalized growth,"S. cerevisiae deletion strains, locus YMR058W, strain fet3, active compounds read low",0.999
same,normalized growth,"S. cerevisiae deletion strains, locus YMR078C, strain ctf18, active compounds read low",1.01
same,normalized growth,"S. cerevisiae deletion strains, locus YMR125W, strain sto1, active compounds read low",0.995
same,normalized growth,"S. cerevisiae deletion strains, locus YMR129W, active compounds read low",0.992
same,normalized growth,"S. cerevisiae deletion strains, locus YMR205C, strain PFK2, active compounds read low",1.01
same,normalized growth,"S. cerevisiae deletion strains, locus YMR219W, strain ESC1, active compounds read low",0.954
same,normalized growth,"S. cerevisiae deletion strains, locus YMR223W, strain ubp8, active compounds read low",1
same,normalized growth,"S. cerevisiae deletion strains, locus YMR231W, strain pep5, active compounds read low",1
same,normalized growth,"S. cerevisiae deletion strains, locus YMR263W, strain SAP30, active compounds read low",1.01
same,normalized growth,"S. cerevisiae deletion strains, locus YMR307W, strain GAS1, active compounds read low",1.01
same,normalized growth,"S. cerevisiae deletion strains, locus YNL067W, strain RPL9B, active compounds read low",0.999
same,normalized growth,"S. cerevisiae deletion strains, locus YNL071W, strain lat1, active compounds read low",1
same,normalized growth,"S. cerevisiae deletion strains, locus YNL128W, strain TEP1, active compounds read low",1.02
same,normalized growth,"S. cerevisiae deletion strains, locus YNL153C, strain GIM3, active compounds read low",0.996 and 0.979
same,normalized growth,"S. cerevisiae deletion strains, locus YNL183C, strain NPR1, active compounds read low",0.939
same,normalized growth,"S. cerevisiae deletion strains, locus YNL209W, strain ssb2, active compounds read low",1.01
same,normalized growth,"S. cerevisiae deletion strains, locus YNL233W, strain BNI4, active compounds read low",1
same,normalized growth,"S. cerevisiae deletion strains, locus YNL248C, strain rpa49, active compounds read low",1
same,normalized growth,"S. cerevisiae deletion strains, locus YNL250W, strain rad50, active compounds read low",0.989
same,normalized growth,"S. cerevisiae deletion strains, locus YNL271C, strain bni1, active compounds read low",1
same,normalized growth,"S. cerevisiae deletion strains, locus YNL298W, strain CLA4 (second series), active compounds read low",0.968
same,normalized growth,"S. cerevisiae deletion strains, locus YNL298W, strain CLA4, active compounds read low",0.994
same,normalized growth,"S. cerevisiae deletion strains, locus YNL307C, strain MCK1, active compounds read low",1
same,normalized growth,"S. cerevisiae deletion strains, locus YNL322C, strain KRE1 (second series), active compounds read low",1
same,normalized growth,"S. cerevisiae deletion strains, locus YNL322C, strain KRE1, active compounds read low",1 and 0.969
same,normalized growth,"S. cerevisiae deletion strains, locus YNR030W, strain Alg12, active compounds read low",0.969
same,normalized growth,"S. cerevisiae deletion strains, locus YNR049C, strain mso1, active compounds read low",0.998
same,normalized growth,"S. cerevisiae deletion strains, locus YNR052C, strain pop2, active compounds read low",1.01
same,normalized growth,"S. cerevisiae deletion strains, locus YOL006C, strain TOP1, active compounds read low",0.964
same,normalized growth,"S. cerevisiae deletion strains, locus YOL012C, strain htz1",0.826
same,normalized growth,"S. cerevisiae deletion strains, locus YOL147C, strain pex11, active compounds read low",1.01
same,normalized growth,"S. cerevisiae deletion strains, locus YOR001W, strain rrp6, active compounds read low",1.01
same,normalized growth,"S. cerevisiae deletion strains, locus YOR061W, strain CKA2, active compounds read low",1
same,normalized growth,"S. cerevisiae deletion strains, locus YOR069W, strain VPS5, active compounds read low",1
same,normalized growth,"S. cerevisiae deletion strains, locus YOR070C, strain gyp1, active compounds read low",0.996
same,normalized growth,"S. cerevisiae deletion strains, locus YOR080W, strain dia2, active compounds read low",1
same,normalized growth,"S. cerevisiae deletion strains, locus YOR083W, strain WHI5, active compounds read low",0.999
same,normalized growth,"S. cerevisiae deletion strains, locus YOR106W, strain vam3, active compounds read low",1.01
same,normalized growth,"S. cerevisiae deletion strains, locus YOR136W, strain idh2, active compounds read low",1.01
same,normalized growth,"S. cerevisiae deletion strains, locus YOR144C, strain elg1, active compounds read low",1
same,normalized growth,"S. cerevisiae deletion strains, locus YOR184W, strain ser1, active compounds read low",1.02
same,normalized growth,"S. cerevisiae deletion strains, locus YOR231W, strain MKK1, active compounds read low",0.992
same,normalized growth,"S. cerevisiae deletion strains, locus YOR265W, strain rbl2, active compounds read low",0.995
same,normalized growth,"S. cerevisiae deletion strains, locus YOR270C, strain vph1, active compounds read low",1.01
same,normalized growth,"S. cerevisiae deletion strains, locus YOR290C, strain snf2, active compounds read low",0.997
same,normalized growth,"S. cerevisiae deletion strains, locus YOR316C, strain cot1, active compounds read low",1.01
same,normalized growth,"S. cerevisiae deletion strains, locus YPL051W, strain arl3, active compounds read low",1
same,normalized growth,"S. cerevisiae deletion strains, locus YPL055C, strain LGE1, active compounds read low",1 and 0.972
same,normalized growth,"S. cerevisiae deletion strains, locus YPL078C, strain atp4, active compounds read low",1
same,normalized growth,"S. cerevisiae deletion strains, locus YPL106C, strain sse1, active compounds read low",1.01
same,normalized growth,"S. cerevisiae deletion strains, locus YPL240C, strain hsp82, active compounds read low",1
same,normalized growth,"S. cerevisiae deletion strains, locus YPL241C, strain CIN2, active compounds read low",1.21 [resistant] (active)
same,normalized growth,"S. cerevisiae deletion strains, locus YPL256C, strain CLN2, active compounds read low",0.917
same,normalized growth,"S. cerevisiae deletion strains, locus YPR119W, strain clb2, active compounds read low",1.01
same,normalized growth,"S. cerevisiae deletion strains, locus YPR135W, strain CTF4, active compounds read low",0.934
same,normalized growth,"S. cerevisiae deletion strains, locus YPR141C, strain kar3, active compounds read low",0.987
same,normalized growth,"S. cerevisiae deletion strains, locus YPR163C, strain tif3, active compounds read low",1.01
same,normalized growth,"S. cerevisiae deletion strains, locus YPR167C, strain met16, active compounds read low",1.01
same,normalized growth,"S. cerevisiae deletion strains, strain wtn01, active compounds read low",1.01
same,normalized growth,"S. cerevisiae strains, strain wild type, active compounds read low",0.999 and 0.961
